Some test systems named below: NCI-H23 lung; NCI-H226 lung; NCI-H322M lung; HOP-62 NSCLC; NCI-H460 lung; A549/ATCC NSCLC; 786-0 renal; COLO 205 colon; DU-145 prostate; K-562 leukemia; MALME-3M melanoma; MDA-MB-231 breast; RXF 393 renal; SF-268 CNS; SF-295 CNS; SF-539 CNS; UACC-257 melanoma; M14 melanoma; HCT-15 colon; NCI-H522 lung.
Holding throughout (assay): NCI-60 one-dose screen, 48 h (100 = growth as untreated, 0 = no growth, -100 = all killed)
Holding throughout (conditions): 10 µM unless noted

About 83,000 compounds went through this panel and 20% of them were active in at least one assay; those are over-represented in the sample as a whole.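 Single-dose data. Exposure time 48 hours. Values below 10 considered active.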 Unmarked numbers belong to inactive results. Calls of active or inactive are those of the source.

As for `O=C(CSCC(=O)N/N=C/c1ccccc1O)N/N=C\c1ccccc1O`, the growth in the assay on NCI-H23 lung was 40.8%; in the assay on NCI-H226 lung, 39.4%; in the assay with NCI-H322M lung, 15.7%; in the assay with HOP-62 NSCLC, 25.3%; with NCI-H460 lung it was 14.2%; with A549/ATCC NSCLC, 38.1%. Also, the growth was 5.14% (active) with 786-0 renal; 17.2% in the assay on COLO 205 colon; 37.1% with DU-145 prostate; 10.8% with K-562 leukemia; 2.43% (active) in the assay with MALME-3M melanoma; 42.7% with MDA-MB-231 breast. The growth is 44.8% in the assay on RXF 393 renal; 28.9% in the assay with SF-268 CNS; 35.5% in the assay with SF-295 CNS; 25.6% in the assay on SF-539 CNS; 25.6% in the assay with UACC-257 melanoma; -4.57% (active) in the assay with M14 melanoma. For the same compound, the growth in the assay on HCT-15 colon is 22.9%.

Turning to `CCCCC(C#N)C(N)=O` (configuration not stated), the growth in the assay with NCI-H23 lung is 105%; in the assay on NCI-H226 lung, 102%; in the assay with NCI-H322M lung, 110%; in the assay on HOP-62 NSCLC it was 99%; in the assay on NCI-H460 lung, 111%; with NCI-H522 lung, 96.7%. The growth in the assay on 786-0 renal is 96.4%; in the assay with COLO 205 colon, 124%; in the assay with DU-145 prostate it was 104%; in the assay on MALME-3M melanoma, 107%; in the assay with MDA-MB-231 breast, 104%; with RXF 393 renal, 121%. Moreover, the growth in the assay on SF-268 CNS is 114%; in the assay with SF-539 CNS, 96.9%; with M14 melanoma, 104%; in the assay on HCT-15 colon it was 105%.

On to `CC(C)C/C(=N\NC(=O)c1ccncc1)c1cc(Cl)ccc1O`, for which the growth in the assay with NCI-H23 lung is 23.1%; in the assay with NCI-H226 lung it was 50.5%; with NCI-H322M lung it was 13.1%; in the assay on HOP-62 NSCLC, 30.6%; in the assay with NCI-H460 lung it was 8.41% (active); in the assay with A549/ATCC NSCLC, 20.8%. Also, the growth in the assay on 786-0 renal is -1.16% (active); in the assay with COLO 205 colon it was 13.9%; with DU-145 prostate it was 23.5%; with K-562 leukemia, 9.61% (active); with MALME-3M melanoma, 21.7%; with MDA-MB-231 breast it was 36.3%. Besides, the growth in the assay on RXF 393 renal is 40.2%; in the assay on SF-268 CNS, 24.9%; in the assay on SF-295 CNS, 19.2%; in the assay with SF-539 CNS, 12%; in the assay on UACC-257 melanoma, 6.11% (active); in the assay with M14 melanoma, 2.19% (active). Further, the growth with HCT-15 colon was 23%.

On to `COc1ccc(C(=O)COc2cccc(/C=C3\Oc4ccc5ccccc5c4C3=O)c2)cc1`, for which the growth was 10.3% in the assay with NCI-H23 lung; 71.7% in the assay with NCI-H226 lung; 106% in the assay with NCI-H322M lung; 89.8% in the assay with HOP-62 NSCLC; 100% in the assay on NCI-H460 lung; -0.888% (active) with NCI-H522 lung. The growth was 100% with 786-0 renal; 77.3% in the assay on COLO 205 colon; 81.4% with K-562 leukemia; 17.2% in the assay with MALME-3M melanoma; 79.3% in the assay on MDA-MB-231 breast; 83.7% in the assay with SF-268 CNS. The growth in the assay on SF-295 CNS was 119%; in the assay on SF-539 CNS it was -50% (active); in the assay with UACC-257 melanoma it was 95.7%; in the assay on M14 melanoma, 49.2%; with HCT-15 colon, 43.7%.

As to `C[n+]1ccc(Nc2ccc(NC(=O)c3ccc(Nc4cc[n+](C)c5ccc(N)cc45)cc3)cc2)cc1`, the growth is 104% with NCI-H23 lung; 82.6% in the assay on NCI-H226 lung; 146% in the assay on NCI-H322M lung; 102% in the assay on HOP-62 NSCLC; 82.6% with NCI-H460 lung; 109% in the assay on NCI-H522 lung. The growth in the assay on 786-0 renal is 97%; with COLO 205 colon, 92.8%; in the assay with DU-145 prostate it was 119%; with K-562 leukemia, 88.5%; in the assay with MALME-3M melanoma it was 142%; in the assay with MDA-MB-231 breast, 97%. The growth with SF-268 CNS is 105%; with SF-295 CNS it was 72.7%; in the assay with SF-539 CNS, 85.9%; in the assay with M14 melanoma it was 103%; with HCT-15 colon, 99.9%.

As for `CCC(c1ccccc1)c1noc(CCN(CC)CC)n1` (configuration not stated), the growth was 99.5% with NCI-H23 lung; 90.7% with NCI-H226 lung; 109% with NCI-H322M lung; 97.4% in the assay with HOP-62 NSCLC; 103% with NCI-H460 lung; -8.89% (active) in the assay with NCI-H522 lung. Besides, the growth in the assay on 786-0 renal was 108%; in the assay with COLO 205 colon, 114%; in the assay on DU-145 prostate, 100%; in the assay on K-562 leukemia, 65.1%; in the assay with MALME-3M melanoma, 93.8%; in the assay with MDA-MB-231 breast it was 106%. For the same compound, the growth was 33.3% in the assay with RXF 393 renal; 103% in the assay with SF-268 CNS; 108% in the assay on SF-295 CNS; 101% with SF-539 CNS; 96.7% with M14 melanoma; 108% with HCT-15 colon.

With `CCOC(=O)c1ccccc1OC(=O)NNc1ccccc1`, the growth in the assay with NCI-H23 lung was 100%; with NCI-H226 lung it was 88.8%; with NCI-H322M lung, 58%; in the assay on HOP-62 NSCLC, 70.6%; in the assay on NCI-H460 lung, 30.5%; with A549/ATCC NSCLC it was 74.1%. Further, the growth in the assay with 786-0 renal was 44.6%; in the assay on COLO 205 colon, 76.2%; in the assay with DU-145 prostate, 82%; in the assay with K-562 leukemia, 5.06% (active); in the assay with MALME-3M melanoma it was 82.1%; with MDA-MB-231 breast it was 81.3%. The growth was 124% in the assay on RXF 393 renal; 65.6% in the assay on SF-268 CNS; 49.1% with SF-295 CNS; 10.7% with SF-539 CNS; 85.8% with UACC-257 melanoma; 57.3% with M14 melanoma. The growth in the assay with HCT-15 colon was 46%.

As to `N#Cc1c(N)[nH]c(S)c1C#N`, the growth was 105% in the assay on NCI-H23 lung; 97.5% in the assay on NCI-H226 lung; 108% in the assay on NCI-H322M lung; 107% in the assay on NCI-H460 lung; 97.4% in the assay with NCI-H522 lung; 90.9% in the assay with A549/ATCC NSCLC. Further, the growth was 107% in the assay with 786-0 renal; 120% in the assay on COLO 205 colon; 112% with DU-145 prostate; 100% in the assay with K-562 leukemia; 107% in the assay with MALME-3M melanoma; 99.3% in the assay on MDA-MB-231 breast. Also, the growth was 113% in the assay on RXF 393 renal; 108% in the assay with SF-268 CNS; 87.7% in the assay with SF-295 CNS; 97.9% in the assay on SF-539 CNS; 99.9% with UACC-257 melanoma; 100% in the assay with M14 melanoma. The growth with HCT-15 colon is 100%.

For the compound `COc1ccc(-c2nnc(COc3ccc(NC(=O)Nc4cc(C(F)(F)F)cc(C(F)(F)F)c4)cc3F)o2)cc1`, the growth in the assay on NCI-H23 lung was -11% (active); in the assay with NCI-H226 lung it was 7.41% (active); in the assay with NCI-H322M lung it was 23.4%; in the assay with NCI-H460 lung it was 4.82% (active); with NCI-H522 lung, -17.8% (active); in the assay on A549/ATCC NSCLC, 3.87% (active). Further, the growth with 786-0 renal was 16.2%; in the assay on COLO 205 colon, -40.7% (active); in the assay on DU-145 prostate it was 12.4%; with K-562 leukemia it was 9.15% (active); in the assay with MALME-3M melanoma it was -16.5% (active); in the assay on MDA-MB-231 breast, -22.6% (active). Also, the growth with RXF 393 renal was 16.3%; in the assay with SF-268 CNS it was 18.8%; in the assay with SF-539 CNS, 20.3%; in the assay on UACC-257 melanoma, 0.873% (active); with M14 melanoma, 18%; with HCT-15 colon it was 10%.

(Values after PubChem BioAssay (NCI).)
